Test results: PubChem BioAssay (NCATS)
Results filed as inconclusive are left out. A number with no mark means an inactive call. The call rests on the fitted dose curve; in most records, active means well fitted inhibition curve with a large enough effect; inconclusive means small, poorly fitted or top-dose-only effect; inactive means flat fitted curve, though single readings scatter.

biological target: Calcium and integrin-binding protein 1 (Homo sapiens) (UniProt Q99828); assay: Primary qHTS for Identification of Calcium Integrin Binding Protein 1 (CIB1) Competitor (AID 1508620); conditions: CIB1-GST / FITC-alphaIIb peptide fluorescence polarization; series mostly up to 114 µM; activity change, negative = inhibition: at the top concentration;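 further: GST tagged CIB1 binding a fluorescein labelled alphaIIb integrin peptide tracer; top concentration of the series differs between compounds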
Sequence (Q99828 whole entry, looked up): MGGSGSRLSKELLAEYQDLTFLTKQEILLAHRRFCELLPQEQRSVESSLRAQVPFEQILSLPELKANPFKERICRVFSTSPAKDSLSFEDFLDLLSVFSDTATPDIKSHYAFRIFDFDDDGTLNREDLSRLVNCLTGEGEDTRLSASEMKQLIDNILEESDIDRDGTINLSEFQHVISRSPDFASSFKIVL
How it was run: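 Fluorescence polarization competition: CIB1-GST (1 uM final) preincubated with compound 15 min at room temperature, then FITC-labeled alphaIIb peptide (100 nM final) added for another 15 min. Polarization read at Ex 480/Em 540.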
On the % scale 0 is the no-effect control and ±100 the full control effect.

How did the “activity change, negative = inhibition” value turn out when `OC1CCC(Nc2nc(-c3ccccc3)nc3[nH]ccc23)CC1` (configuration not stated) was run?
The value was -3.59%.

Which “activity change, negative = inhibition” value does the source give for `CC(C)n1c(=O)c(C(=O)NC2CC3CCC(C2)N3C[C@@H](O)CN(C)S(C)(=O)=O)cc2ccccc21` (some centres not stated) here?
The value was -0.867%.

With `CC[C@@H](C)Nc1cc(C(=O)NC2CC3CC[C@@H](C2)N3c2ccc(C(=O)C3CC3)cn2)c(C)cc1C(N)=O` (some centres not stated) as the compound, how does the “activity change, negative = inhibition” value read?
Its value is -3.05%.

`C=C1C(=O)O[C@@H]2/C=C(\CO)CC/C=C(/C=O)C[C@@H](O)[C@@H]12` was tested. Which “activity change, negative = inhibition” value did it give?
The value was -1.97%.

How did the “activity change, negative = inhibition” value turn out when `O=C(NCCCNC(=O)c1ccc[nH]c1=O)c1cc(-c2ccccc2)on1` was run?
The value was 1.76%.

For `Cc1sc2c(c1C)C(c1ccc(Cl)cc1)=N[C@H](CC(=O)NCCCCNC(=O)COc1cccc3c1C(=O)N([C@H]1CCC(=O)NC1=O)C3=O)c1nnc(C)n1-2`, which “activity change, negative = inhibition” value is on record?
The value was 1.19%.

Which “activity change, negative = inhibition” value does the source give for `CCOC(=O)c1csc(Nc2ccc(Cl)cc2)n1` here?
The value was -0.012%.

Which “activity change, negative = inhibition” value does the source give for `CC[C@@H](C)Nc1cc(C(=O)NC2CC3CCC(C2)N3c2ccc(C(=O)C3CC3)cn2)c(C)cc1C(N)=O` (some centres not stated) here?
The value was -1.89%.

How did the “activity change, negative = inhibition” value turn out when `Cc1ccccc1C(C(=O)NC1CCCCC1)N(C(=O)Cn1cnc2ccccc21)c1cccc(F)c1` (configuration not stated) was run?
Its value is 9.23%.

Which “activity change, negative = inhibition” value does the source give for `C[C@H](Nc1cc2c(-c3ccc4c(c3)OCO4)noc2cn1)c1ccccc1` here?
Its value is 0.248%.

With `C=C(C)C(=O)O[C@H]1/C(C=O)=C\CC/C(CO)=C/[C@H]2OC(=O)C(=C)[C@@H]2[C@@H]1OC` as the compound, how does the “activity change, negative = inhibition” value read?
The value was 1.6% [at 57.7 µM].

`CC(=O)O[C@H]1[C@@]2(O)C[C@H](C)[C@H](OC(=O)c3ccccc3)[C@@H]2[C@@H](OC(=O)CO)[C@]2(OC(C)=O)C[C@H]3C(=O)C(C)(C)C[C@@H]3[C@@]1(C)[C@H]2OC(C)=O` was tested. Which “activity change, negative = inhibition” value did it give?
Its value is 2.32% [at 30.2 µM].
